# From PubChem BioAssay
# “And” between values parts separate entries of the source, which are not always exact repeats. Equal entries are not always repeated. The source made the active and inactive calls. Unless noted, no stated cut-off is given here; in the data, active means nuclear beta-catenin stimulation mostly above about 4.2% (no sharp cut-off); inactive means mostly below about 10%.
# Assays:
# [1] = Wnt pathway potentiators raising nuclear beta-catenin – imaging, WNT3A-conditioned medium, mouse C2C12, NPC library, primary screen (AID 1117326); details: stronger effect = higher value
# [2] = growth inhibition of GSK3B-pretreated HCT116 cells – cell-based, CellTiter-Glo, 0.2 to 20 µM (AID 1117336;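 active means compounds lowering colon cancer cell viability after pretreatment blocking the GSK3B kinase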); details: HCT116 viability after GSK3B inhibitor, at 20 µM, stronger effect = higher value
# [3] = inhibition of endothelial tube formation, primary screen, imaging, VEGF stimulated, CD31 staining, tube area, NPC library (AID 1117340;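 active means compound that reduces growth-factor-driven endothelial tube area in a mixed cell culture, no cutoff stated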); details: VEGF-stimulated ADSC/ECFC co-culture, at 10 µM, stronger effect = higher value
# [4] = HCT116 colon cancer cell growth inhibition, primary screen, CellTiter-Glo luminescence, NPC library (AID 1117342;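 active means compounds that lower survival of HCT116 colon cancer cells in the luminescence readout, no numeric limit stated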); details: at 20 µM (top of the series)
# [5] = reduced SW480 viability measured with CellTiter-Glo, NPC library, primary (AID 1117343;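 active means compounds that lower viability of the colon cancer cells in the luminescence readout, with no numeric limit stated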); details: CellTiter-Glo luminescence; at 20 µM (top of the series) unless noted
# [6] = NPC library primary testing for decreased DLD-1 cell viability via CellTiter-Glo (AID 1117346;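 active means compounds that lower survival of DLD-1 colon cancer cells in the luminescence readout, no cutoff given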); details: DLD-1 viability, CellTiter-Glo luminescence; at 20 µM (top of the series)
# [7] = compounds altering viability of human ES cells (AID 493140; call rule not given here;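 further: cells exposed to compounds for four days before counting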); details: human embryonic stem cell survival screen; stronger effect = higher value
# [8] = stimulators of insulin release from INS-1E, primary screen, cell-based, 5 mM glucose, NPC library (AID 1117329;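 active means compound raises insulin release from rat beta cells at 5 mM glucose, no numeric limit stated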); details: rat INS-1E insulin secretion, at 10 µM, stronger effect = higher value
# [9] = GLP1 release stimulators, primary, NCI-H716, NPC library (AID 1117341;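 active means compound raises GLP1 secretion from the human gut endocrine cells, with no numeric limit stated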); details: NCI-H716 cells, at 10 µM, stronger effect = higher value
# [10] = MELAS cybrid and Rieske KO viability enhancers – cell-based, MELAS cybrids, Rieske KO mouse fibroblasts, CellTiter-Glo, primary screen (AID 1508586;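 active means mean z-score across replicates of 1.96 or higher in either the MELAS or the Rieske mutant cell line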;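 further: z relative to plate mean and SD of compound and empty wells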); details: low glucose
# [11] = galactose survival enhancers in mitochondrial complex I cybrids – cell-based, galactose medium, ATP luminescence, primary screen (AID 1645843;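 active means z-score of at least 1.8 in each of two replicates, scored against plate mean and spread of sample wells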;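 further: positive z means more ATP and so rescue of galactose-driven cybrid death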); details: complex I mutant cybrid cells, 72 h, stronger effect = higher value
# [12] = EMT-state selective cytotoxicity in co-culture – imaging, PC-3E GFP, TEM4-18 mCherry, primary screen (AID 1345086;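 active means compounds killing one labelled cell type while sparing the other, by normalised counts and ratio limits, not self-fluorescent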;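 on all read-outs here: cells exposed to compound for 72 h before imaging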;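 on red/green cell ratio (normalised): normalised mesenchymal count divided by normalised epithelial count so high means epithelial killing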); details: PC-3E GFP / TEM4-18 mCherry co-culture, imaging cell counts, at 1 µM; for red/green cell ratio (normalised): actives lie on both sides, counts scaled to control wells, 1 = unselective
# [13] = viability loss with induced miR-34 in A549 – imaging, A549 dox-inducible miR-34, nuclei and caspase counts, primary screen (AID 1347080;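 active means compounds whose cell count with miR-34 switched on is under 0.7 times the count with it off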); details: A549 miR-34 inducible, Hoechst nuclei count, 48 h
# [14] = target: NAD(+) hydrolase SARM1 (Homo sapiens) (UniProt Q6SZW1); assay: blocking NAD cleavage by SARM1 SAM-TIR – cell lysate, NAD-Glo luminescence (AID 1508614;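 active means compound whose remaining NAD level is above about 45 nM, limit read from the data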); details: SAM-TIR HEK293T lysate NADase, at 1 µM, stronger effect = higher value
# [15] = P. berghei load reduction in hepatocytes – cell-based, HepG2, luciferase luminescence, HepG2 viability, primary screen (AID 624349; in the data active means parasite load remaining mostly below about 12%, no sharp cut-off; inactive means mostly above about 10%;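 further: 100% = mean of DMSO negative control wells on the same plate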); details: P. berghei liver stage in HepG2, luciferase luminescence, concentration not given here; parasite load remaining: stronger effect = lower value; viability: measured here: HepG2 viability without parasites
# [16] = blockers of cellular phospholipid synthesis – cell-based, LOPAC library, screen 4, primary screen (AID 1347384; call rule not given here); details: animal cells, phospholipid biosynthesis inhibition screen; at 10 µM
# [17] = target: 6-phosphogluconate dehydrogenase, decarboxylating (Homo sapiens) (UniProt P52209); assay: inhibition of human phosphogluconate dehydrogenase – biochemical, recombinant enzyme, NADPH absorbance, primary screen (AID 1159550;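 active means at least 20% inhibition of 6-phosphogluconate dehydrogenase activity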); details: recombinant 6PGD, NADPH absorbance 341 nm; at 10 µM; stronger effect = higher value
# [18] = modulation of C. elegans fzo-1 (AID 1259413; call rule not given here;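 further: fzo-1 mutant C. elegans worms in liquid wells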); details: C. elegans fzo-1 modulator screen, mean read-out; stronger effect = higher value
# [19] = target: Mitogen-activated protein kinase 7 (Homo sapiens) (UniProt Q13164); assay: Gal4-ERK5 driven luciferase induction – cell-based, HTS, primary screen (AID 1508626;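 active means luciferase signal above three times the same-plate solvent-only control wells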;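 further: luciferase driven by Gal4-ERK5 fusion binding five Gal4 sites before minimal TATA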); details: HeLa Gal4-ERK5 transactivation, 18 h, at 5 µM, stronger effect = higher value
# [20] = MELAS cybrid survival, CellTiter-Glo 48 h, stronger effect = higher value
# [21] = Rieske KO mouse fibroblast survival, CellTiter-Glo 72 h
# [22] = measured here: epithelial PC-3E GFP cell survival
# [23] = measured here: mesenchymal TEM4-18 mCherry cell survival
# [24] = stronger effect = lower value, cell number ratio, induced over uninduced
# [25] = measured here: relative caspase fold change +Dox/-Dox
# [26] = measured here: total cells with miR-34 induction, stronger effect = lower value
# [27] = measured here: total cells without miR-34 induction
# Chain of NAD(+) hydrolase SARM1 (Homo sapiens) (Q6SZW1 whole entry, looked up): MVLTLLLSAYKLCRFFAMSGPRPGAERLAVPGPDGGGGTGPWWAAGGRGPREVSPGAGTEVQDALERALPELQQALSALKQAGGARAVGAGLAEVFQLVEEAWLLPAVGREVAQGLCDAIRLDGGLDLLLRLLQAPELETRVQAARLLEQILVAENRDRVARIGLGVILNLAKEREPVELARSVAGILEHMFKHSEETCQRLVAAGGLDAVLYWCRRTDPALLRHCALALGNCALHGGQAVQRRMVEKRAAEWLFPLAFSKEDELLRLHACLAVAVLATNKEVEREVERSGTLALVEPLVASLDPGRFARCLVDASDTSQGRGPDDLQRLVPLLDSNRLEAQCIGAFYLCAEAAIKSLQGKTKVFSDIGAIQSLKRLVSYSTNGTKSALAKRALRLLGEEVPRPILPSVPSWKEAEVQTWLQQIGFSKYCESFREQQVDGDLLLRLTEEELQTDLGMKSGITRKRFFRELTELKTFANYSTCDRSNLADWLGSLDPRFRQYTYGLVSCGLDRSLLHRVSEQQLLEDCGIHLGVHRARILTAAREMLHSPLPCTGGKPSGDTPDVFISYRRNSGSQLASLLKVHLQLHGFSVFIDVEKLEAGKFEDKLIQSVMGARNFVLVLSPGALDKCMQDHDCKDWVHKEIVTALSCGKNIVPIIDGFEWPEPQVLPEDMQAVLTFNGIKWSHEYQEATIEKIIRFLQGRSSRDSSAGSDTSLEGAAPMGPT
# Chain of 6-phosphogluconate dehydrogenase, decarboxylating (Homo sapiens) (P52209 whole entry, looked up): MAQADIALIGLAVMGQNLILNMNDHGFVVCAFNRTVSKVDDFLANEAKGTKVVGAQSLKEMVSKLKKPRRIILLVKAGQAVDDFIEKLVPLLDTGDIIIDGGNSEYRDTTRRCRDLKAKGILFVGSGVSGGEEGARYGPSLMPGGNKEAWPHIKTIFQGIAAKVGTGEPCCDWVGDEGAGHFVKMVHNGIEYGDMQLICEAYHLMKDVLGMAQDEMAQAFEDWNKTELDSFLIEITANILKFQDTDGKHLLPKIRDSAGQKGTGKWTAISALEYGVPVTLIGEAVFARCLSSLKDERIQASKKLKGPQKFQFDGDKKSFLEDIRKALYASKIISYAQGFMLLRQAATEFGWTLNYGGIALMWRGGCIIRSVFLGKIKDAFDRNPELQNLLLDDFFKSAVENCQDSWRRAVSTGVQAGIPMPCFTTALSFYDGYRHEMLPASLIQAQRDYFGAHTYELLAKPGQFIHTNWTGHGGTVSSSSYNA
# Chain of Mitogen-activated protein kinase 7 (Homo sapiens) (Q13164 whole entry, looked up, the tested form may be a part): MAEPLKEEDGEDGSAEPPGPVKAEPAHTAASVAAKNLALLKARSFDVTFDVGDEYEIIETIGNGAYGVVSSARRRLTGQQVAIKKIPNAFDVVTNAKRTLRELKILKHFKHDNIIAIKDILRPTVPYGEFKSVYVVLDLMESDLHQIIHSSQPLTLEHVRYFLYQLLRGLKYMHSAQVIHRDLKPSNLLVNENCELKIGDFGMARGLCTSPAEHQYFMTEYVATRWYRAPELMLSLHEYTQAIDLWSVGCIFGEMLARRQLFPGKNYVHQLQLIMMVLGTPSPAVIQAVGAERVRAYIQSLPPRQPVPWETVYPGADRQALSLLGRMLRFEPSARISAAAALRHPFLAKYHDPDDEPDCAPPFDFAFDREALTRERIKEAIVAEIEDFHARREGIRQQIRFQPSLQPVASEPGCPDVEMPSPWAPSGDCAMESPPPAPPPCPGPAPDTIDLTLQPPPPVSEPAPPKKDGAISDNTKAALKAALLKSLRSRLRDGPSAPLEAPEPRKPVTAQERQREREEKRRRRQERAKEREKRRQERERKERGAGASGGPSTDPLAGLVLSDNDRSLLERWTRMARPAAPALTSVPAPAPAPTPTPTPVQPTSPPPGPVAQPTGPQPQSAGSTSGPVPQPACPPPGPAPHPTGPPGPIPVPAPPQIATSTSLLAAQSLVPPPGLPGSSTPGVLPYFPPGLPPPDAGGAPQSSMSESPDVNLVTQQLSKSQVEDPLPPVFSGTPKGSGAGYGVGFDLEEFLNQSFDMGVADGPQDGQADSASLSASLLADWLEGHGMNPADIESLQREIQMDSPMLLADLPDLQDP
structure (smiles),measurement,setting,value
NC(=O)C1(N2CCCCC2)CCN(CCCN2c3ccccc3CCc3ccc(Cl)cc32)CC1,nuclear beta-catenin stimulation,[1]; at 10 µM,1.5% (inactive)
same,nuclear beta-catenin stimulation,"[1]; stimulation, at 2 µM",12.3%
same,viability decrease,[2],99.5% (active)
same,tube area decrease,[3],109% (active)
same,inhibition of viability,[4],99.4% (active)
same,viability decrease (inhibition),[5],102% (active)
same,viability decrease (inhibition),[6],102% (active)
Cc1cccc(Nc2cc(Cl)nc(SCC(=O)O)n2)c1C,survival,[7],88 (inactive)
same,nuclear beta-catenin stimulation,[1]; at 10 µM,-0.3% (inactive)
same,nuclear beta-catenin stimulation,"[1]; stimulation, at 2 µM",0.2%
same,insulin secretion stimulation,[8],-0.2% (inactive)
same,GLP1 secretion stimulation,[9],-3.8% (inactive)
same,z-score,[10]; [20],-0.392 (inactive)
same,z-score,[10]; [21],-0.362
same,z-score,[11],0.215 (inactive)
CSc1ccc(/C=C2/C(C)=C(CC(=O)O)c3cc(F)ccc32)cc1,nuclear beta-catenin stimulation,[1]; at 10 µM,-1.4% (inactive)
same,nuclear beta-catenin stimulation,"[1]; stimulation, at 2 µM",-0.1%
same,insulin secretion stimulation,[8],1.85% (inactive)
same,GLP1 secretion stimulation,[9],9.9% (inactive)
CCCCC(CC)COC(=O)CC(C(=O)OCC(CC)CCCC)S(=O)(=O)O (centres undefined),nuclear beta-catenin stimulation,[1]; at 10 µM,2.7% (inactive)
same,nuclear beta-catenin stimulation,"[1]; stimulation, at 2 µM",-0.9%
same,insulin secretion stimulation,[8],-1.3% (inactive)
same,GLP1 secretion stimulation,[9],84.6% (active)
same,red/green cell ratio (normalised),[12],0.91 (inactive)
same,normalised cell number,[12]; [22],0.99
same,normalised cell number,[12]; [23],0.9
same,fold change,[13]; [24],0.854 (inactive)
same,fold change,[13]; [25],1.07
same,cell count,[13]; [26],8120
same,cell count,[13]; [27],9510
same,remaining NAD,[14],10 nM (inactive)
CCCCC[C@@H](O)CC[C@H]1[C@@H]2Cc3cccc(OCC(=O)O)c3C[C@@H]2C[C@@H]1O,nuclear beta-catenin stimulation,[1]; at 10 µM,-0.3% (inactive)
same,nuclear beta-catenin stimulation,"[1]; stimulation, at 2 µM",0.2%
same,insulin secretion stimulation,[8],-0.45% (inactive)
same,GLP1 secretion stimulation,[9],8.8% (inactive)
C/C(=N\O)[C@@H](C)NCC(C)(C)CN[C@H](C)/C(C)=N/O,nuclear beta-catenin stimulation,[1]; at 10 µM,1.5% (inactive)
same,nuclear beta-catenin stimulation,"[1]; stimulation, at 2 µM",-1.3%
same,insulin secretion stimulation,[8],1.9% (inactive)
same,GLP1 secretion stimulation,[9],-8.7% (inactive)
COc1ccc(/C=N/NC(=O)c2ccncc2)cc1OC,nuclear beta-catenin stimulation,[1]; at 10 µM,3.6% (inactive)
same,nuclear beta-catenin stimulation,"[1]; stimulation, at 2 µM",8%
same,viability decrease,[2],2.5% (inactive)
same,tube area decrease,[3],12.2% (inactive)
same,inhibition of viability,[4],11.9% (inactive)
same,viability decrease (inhibition),[5],-1% (inactive)
same,viability decrease (inhibition),[6],-0.1% (inactive)
CC(=O)N(CC(O)CN(C(C)=O)c1c(I)c(C(=O)NCC(O)CO)c(I)c(C(=O)NCC(O)CO)c1I)c1c(I)c(C(=O)NCC(O)CO)c(I)c(C(=O)NCC(O)CO)c1I (centres undefined),survival,[7],2.67 (inactive)
same,parasite load remaining,[15],80.7% (inactive)
same,viability,[15],90.6%
same,nuclear beta-catenin stimulation,[1]; at 10 µM,0.8% (inactive)
same,nuclear beta-catenin stimulation,"[1]; stimulation, at 2 µM",1.9%
same,insulin secretion stimulation,[8],0.95% (inactive)
same,GLP1 secretion stimulation,[9],2% (inactive)
same,red/green cell ratio (normalised),[12],1.05 (inactive)
same,normalised cell number,[12]; [22],1
same,normalised cell number,[12]; [23],1.05
same,fold change,[13]; [24],0.892 (inactive)
same,fold change,[13]; [25],0.943
same,cell count,[13]; [26],8820
same,cell count,[13]; [27],9890
same,z-score,[10]; [20],0.435 (inactive)
same,z-score,[10]; [21],-0.343
same,remaining NAD,[14],10 nM (inactive)
CCc1cccc(N(C)C(N)=Nc2cccc3ccccc23)c1,nuclear beta-catenin stimulation,[1]; at 10 µM,-1.6% (inactive)
same,nuclear beta-catenin stimulation,"[1]; stimulation, at 2 µM",-1.7%
same,insulin secretion stimulation,[8],60.2% (active)
same,GLP1 secretion stimulation,[9],1.6% (inactive)
same,fold change,[13]; [24],1.03 (inactive)
same,fold change,[13]; [25],1.33
same,cell count,[13]; [26],7210
same,cell count,[13]; [27],6970
same,outcome,[16],inactive
same,z-score,[11],-1.44 (inactive)
CC(=O)NC(=O)c1ccccc1O,nuclear beta-catenin stimulation,[1]; at 10 µM,4.6% (inactive)
same,nuclear beta-catenin stimulation,"[1]; stimulation, at 2 µM",0.9%
same,insulin secretion stimulation,[8],-0.5% (inactive)
same,GLP1 secretion stimulation,[9],-0.9% (inactive)
CCC=CCC=CCC=CCCCCCCCC(=O)O,nuclear beta-catenin stimulation,[1]; at 10 µM,-0.2% (inactive)
same,nuclear beta-catenin stimulation,"[1]; stimulation, at 2 µM",0%
same,insulin secretion stimulation,[8],2.65% (inactive)
same,GLP1 secretion stimulation,[9],12.4% (inactive)
CN1CCN(C2Cc3ccccc3Sc3ccc(Cl)cc32)CC1 (centres undefined),nuclear beta-catenin stimulation,[1]; at 10 µM,5.2% (inactive)
same,nuclear beta-catenin stimulation,"[1]; stimulation, at 2 µM",-1.6%
same,insulin secretion stimulation,[8],6.6% (inactive)
same,GLP1 secretion stimulation,[9],13.2% (inactive)
same,fold change,[13]; [24],1.08 (inactive)
same,fold change,[13]; [25],0.783
same,cell count,[13]; [26],5640
same,cell count,[13]; [27],5230
same,outcome,[16],inactive
same,z-score,[11],-1.27 (inactive)
CCOC(=O)[C@H](CCc1ccccc1)N[C@@H](C)C(=O)N1C(=O)N(C)C[C@H]1C(=O)O,nuclear beta-catenin stimulation,[1]; at 10 µM,0% (inactive)
same,nuclear beta-catenin stimulation,"[1]; stimulation, at 2 µM",-1.6%
same,insulin secretion stimulation,[8],0% (inactive)
same,GLP1 secretion stimulation,[9],2% (inactive)
Cc1c(N)cccc1C(F)(F)F,nuclear beta-catenin stimulation,[1]; at 10 µM,0.9% (inactive)
same,nuclear beta-catenin stimulation,"[1]; stimulation, at 2 µM",5.4%
same,viability decrease,[2],2.8% (inactive)
same,tube area decrease,[3],5.6% (inactive)
same,inhibition of viability,[4],11.2% (inactive)
same,viability decrease (inhibition),[5],1.3% (inactive)
same,viability decrease (inhibition),[6],6.9% (inactive)
CC(C)=CCCC(C)=CCCC(C)=CCCC=C(C)CCC=C(C)CCC=C(C)C,nuclear beta-catenin stimulation,[1]; at 10 µM,-0.4% (inactive)
same,nuclear beta-catenin stimulation,"[1]; stimulation, at 2 µM",1.7%
same,insulin secretion stimulation,[8],0.6% (inactive)
same,GLP1 secretion stimulation,[9],-1.9% (inactive)
Cc1ccc(O)cc1,parasite load remaining,[15],125% (inactive) and 76.1% (inactive)
same,viability,[15],68.3% and 96.4%
same,nuclear beta-catenin stimulation,[1]; at 10 µM,0.9% (inactive)
same,nuclear beta-catenin stimulation,"[1]; stimulation, at 2 µM",13.3%
same,viability decrease,[2],4.4% (inactive)
same,tube area decrease,[3],-11.8% (inactive)
same,inhibition of viability,[4],13.6% (inactive)
same,viability decrease (inhibition),[5],-6.4% (inactive)
same,viability decrease (inhibition),[6],-0.4% (inactive)
same,inhibition,[17],-1.83% (inactive)
same,red/green cell ratio (normalised),[12],1.31 (inactive)
same,normalised cell number,[12]; [22],1.05
same,normalised cell number,[12]; [23],1.37
same,fold change,[13]; [24],0.843 (inactive)
same,fold change,[13]; [25],3.01
same,cell count,[13]; [26],10700
same,cell count,[13]; [27],12700
Cc1c(C)c2c(c(C)c1O)CC[C@@](C)(CCC[C@H](C)CCC[C@H](C)CCCC(C)C)O2,parasite load remaining,[15],72.9% (inactive)
same,viability,[15],100%
same,nuclear beta-catenin stimulation,[1]; at 10 µM,0.1% (inactive)
same,nuclear beta-catenin stimulation,"[1]; stimulation, at 2 µM",0.4%
same,insulin secretion stimulation,[8],1% (inactive)
same,GLP1 secretion stimulation,[9],4.7% (inactive)
same,inhibition,[17],-20.7% (inactive)
same,fold change,[13]; [24],0.864 (inactive)
same,fold change,[13]; [25],1.16
same,cell count,[13]; [26],7550
same,cell count,[13]; [27],8740
same,remaining NAD,[14],10 nM (inactive)
COCCCOc1ccnc(CS(=O)c2nc3ccccc3[nH]2)c1C (centres undefined),parasite load remaining,[15],32% (inactive) and 56.4% (inactive)
same,viability,[15],108% and 71%
same,nuclear beta-catenin stimulation,[1]; at 10 µM,0% (inactive)
same,nuclear beta-catenin stimulation,"[1]; stimulation, at 2 µM",9.8%
same,viability decrease,[2],32.7% (inactive)
same,inhibition of viability,[4],20.2% (inactive)
same,viability decrease (inhibition),[5],4.6% (inactive)
same,viability decrease (inhibition),[6],-10.8% (inactive)
same,mean signal,[18],232 (inactive)
same,red/green cell ratio (normalised),[12],0.79 (inactive)
same,normalised cell number,[12]; [22],1.16
same,normalised cell number,[12]; [23],0.91
same,fold change,[13]; [24],0.932 (inactive) and 0.863 (inactive)
same,fold change,[13]; [25],1.16 and 3.79
same,cell count,[13]; [26],9170 and 10700
same,cell count,[13]; [27],9840 and 12400
same,remaining NAD,[14],10 nM (inactive)
same,luciferase signal,[19],200 AU (inactive)
same,z-score,[11],-0.225 (inactive)
